{"source": "PubChem BioAssay (Tox21)", "note": "Records with an inconclusive call do not appear. A call without a number means that no potency is given here. Calls of active or inactive are those of the source. Calls follow the shape of the full dose curve. Potency is read from the fitted curve at half-maximal effect.", "data": [{"molecular_target": "Progesterone receptor (Homo sapiens) (UniProt P06401)", "sequence (P06401 whole entry, looked up)": "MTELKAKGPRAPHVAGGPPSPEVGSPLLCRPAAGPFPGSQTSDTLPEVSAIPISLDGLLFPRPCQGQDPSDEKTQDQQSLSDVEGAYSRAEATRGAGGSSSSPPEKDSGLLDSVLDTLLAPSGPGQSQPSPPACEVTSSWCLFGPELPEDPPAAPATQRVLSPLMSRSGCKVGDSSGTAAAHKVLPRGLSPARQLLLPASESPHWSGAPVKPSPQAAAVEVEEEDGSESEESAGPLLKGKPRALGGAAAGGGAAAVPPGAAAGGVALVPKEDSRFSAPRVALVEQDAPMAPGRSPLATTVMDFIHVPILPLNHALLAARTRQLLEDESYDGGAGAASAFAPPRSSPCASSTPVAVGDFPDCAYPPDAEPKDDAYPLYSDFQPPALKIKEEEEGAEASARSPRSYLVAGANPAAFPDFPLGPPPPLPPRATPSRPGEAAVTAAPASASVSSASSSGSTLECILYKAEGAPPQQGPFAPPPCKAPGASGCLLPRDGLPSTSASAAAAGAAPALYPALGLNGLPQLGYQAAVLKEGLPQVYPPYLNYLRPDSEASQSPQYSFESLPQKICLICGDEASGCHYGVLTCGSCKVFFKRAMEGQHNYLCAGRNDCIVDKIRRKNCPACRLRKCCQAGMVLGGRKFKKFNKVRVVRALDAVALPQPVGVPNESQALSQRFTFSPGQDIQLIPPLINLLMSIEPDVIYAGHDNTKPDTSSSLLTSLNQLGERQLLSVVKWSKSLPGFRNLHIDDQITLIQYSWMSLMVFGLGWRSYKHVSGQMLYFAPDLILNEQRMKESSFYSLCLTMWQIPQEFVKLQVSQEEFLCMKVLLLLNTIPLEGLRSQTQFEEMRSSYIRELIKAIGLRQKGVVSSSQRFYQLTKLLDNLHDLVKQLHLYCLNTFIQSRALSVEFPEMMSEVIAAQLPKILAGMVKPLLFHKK", "assay": "qHTS assay to identify small molecule agonists of the progesterone receptor (PR) signaling pathway (AID 1346784); also: nearly all actives have a fitted effect of over 30% in size", "conditions": "PR-UAS-bla HEK293T, beta-lactamase FRET ratio, 16 h; series mostly up to 92.4 µM", "excerpt": "U.S. Tox21 Program National Center for Advancing Translational Sciences [NCATS] NIH Chemical Genomics Center [NCGC] U.S. Environmental Protection Agency [EPA] National Institutes of Environmental Health Sciences [NIEHS] National Toxicology Program [NTP] U.S. Food and Drug Administration [FDA] […] Endocrine disrupting chemicals (EDCs) and their interactions with steroid hormone receptors like PR causes disruption of normal endocrine function. To identify the compounds that activate PR signaling, a PR-UAS-bla GripTite cell line i.e. PR-UAS-bla HEK 293T (Invitrogen, Carlsbad, CA, USA) containing a beta-lactamase reporter gene under the control of an Upstream Activator Sequence (UAS) was used to screen Tox21 10K compound library.\nTox21 Assay Protocol Summary: PR-UAS-bla HEK 293T cells were dispensed at 3,000 cells/5 uL of assay medium containing 2% charcoal stripped FBS per well into black wall/clear-bottom 1536-well plates using a Multidrop Combi (ThermoFisher Scientific, Waltham, MA) dispenser. After the assay plates were incubated at a 37C and 5% CO2 for 6hr, 23 nL of compounds dissolved in DMSO, positive controls or DMSO only was transferred to the assay plate by a Pintool station (Kalypsys, San Diego, CA). The plates were incubated at 37C and 5% CO2 for 16hr. Then 1 uL of LiveBLAzer B/G FRET substrate was added using a BioRAPTR FRD (Flying Reagent Dispenser, Aurora Discovery, San Diego, CA). After the plates were incubated at room temperature for 2 hours, fluorescence intensity was measured by an Envision plate reader (PerkinElmer, Shelton, CT).", "values": [{"smiles": "NC(=O)NS(=O)(=O)c1ccc(Cl)cc1", "Potency": "inactive"}, {"smiles": "CC(C)(C)c1cccc(O)c1", "Potency": "inactive"}, {"smiles": "CN1CCN(c2c(F)cc3c(=O)c(C(=O)O)cn(CCF)c3c2F)CC1", "Potency": "inactive"}, {"smiles": "FC(F)(F)c1ccccc1", "Potency": "inactive"}, {"smiles": "CCc1cc(Cl)c(OC)c(C(=O)NC[C@@H]2CCCN2CC)c1O", "Potency": "inactive"}, {"smiles": "CCOc1ccc(NC(N)=O)cc1", "Potency": "inactive"}, {"smiles": "CN(C)Cc1ccccc1", "Potency": "inactive"}, {"smiles": "CCCS(=O)c1ccc2nc(NC(=O)OC)[nH]c2c1", "note": "(stereo not given)", "Potency": "inactive"}, {"smiles": "CN1CCC[C@@H]1Cc1c[nH]c2ccc(CCS(=O)(=O)c3ccccc3)cc12", "Potency": "inactive"}, {"smiles": "CCCCN1C[C@H](O)[C@@H](O)[C@H](O)[C@H]1CO", "Potency": "inactive"}, {"smiles": "CC(C)C1=CC2=CC[C@@H]3[C@](C)(CCC[C@@]3(C)C(=O)O)[C@H]2CC1", "Potency": "inactive"}, {"smiles": "O=C(Cl)c1cccc([N+](=O)[O-])c1", "Potency": "inactive"}, {"smiles": "O=C1Nc2ccc([N+](=O)[O-])cc2C1=O", "Potency": "inactive"}, {"smiles": "OCc1ccccc1O", "Potency": "inactive"}, {"smiles": "CCN1CC(CCN2CCOCC2)C(c2ccccc2)(c2ccccc2)C1=O", "note": "(stereo not given)", "Potency": "inactive"}, {"smiles": "CC(Oc1c(Cl)cccc1Cl)C1=NCCN1", "note": "(stereo not given)", "Potency": "inactive"}, {"smiles": "CCCCCOc1ccc(C2SC(=O)NC2=O)cc1OCC", "note": "(stereo not given)", "Potency": "inactive"}, {"smiles": "Cc1cc(S(=O)(=O)O)c(N)cc1Cl", "Potency": "inactive"}, {"smiles": "CC(CNC1CCCCC1)OC(=O)c1ccccc1", "note": "(stereo not given)", "Potency": "inactive"}, {"smiles": "CC(C)NC[C@@H](O)COc1cccc2ccccc12", "Potency": "inactive"}, {"smiles": "Cc1ccccc1C(=O)Nc1ccc(C(=O)N2CCCC(O)c3cc(Cl)ccc32)c(C)c1", "note": "(stereo not given)", "Potency": "inactive"}, {"smiles": "Cc1ccc(C=O)s1", "Potency": "inactive"}, {"smiles": "CCOC(=O)C(Br)c1ccccc1", "note": "(stereo not given)", "Potency": "inactive"}, {"smiles": "CCOc1ccc(NS(=O)(=O)c2ccc(N)cc2)nn1", "Potency": "inactive"}, {"smiles": "O=C(O[C@@H](C(=O)O)[C@@H](OC(=O)c1ccccc1)C(=O)O)c1ccccc1", "Potency": "inactive"}, {"smiles": "CCOC(=O)C1CC(=O)C(=C(O)C2CC2)C(=O)C1", "note": "(stereo not given)", "Potency": "inactive"}, {"smiles": "C1CSCCS1", "Potency": "inactive"}, {"smiles": "COC(=O)c1ccc2cc(C(=O)OC)ccc2c1", "activation": "2.44% [at 19 µM] (inactive)"}, {"smiles": "C=C(C)C(=O)OCCOP(=O)(O)O", "Potency": "inactive"}, {"smiles": "CC(C)CC(=O)OCc1ccccc1", "Potency": "inactive"}, {"smiles": "CN(C)CC[C@@H](c1ccc(Cl)cc1)c1ccccn1", "Potency": "inactive"}, {"smiles": "CCCOCCC", "Potency": "inactive"}, {"smiles": "CC(C)c1ccccc1", "Potency": "inactive"}, {"smiles": "COc1ccc2nc(NC(=O)Nc3ccccc3)sc2c1", "Potency": "inactive"}, {"smiles": "NNS(=O)(=O)c1ccc(Oc2ccc(S(=O)(=O)NN)cc2)cc1", "Potency": "inactive"}, {"smiles": "CCCCCCn1c(=O)c2c(ncn2C)n(C)c1=O", "Potency": "inactive"}, {"smiles": "Cc1nc(N)nc(N)c1-c1ccc(Cl)c(Cl)c1", "Potency": "inactive"}, {"smiles": "CN(CC1(C)CCCO1)S(=O)(=O)c1ccc(Cl)c(S(N)(=O)=O)c1", "note": "(stereo not given)", "Potency": "inactive"}, {"smiles": "CCOC(=O)CS", "Potency": "3.15 µM (active)"}, {"smiles": "N#Cc1ccc(C(c2ccc(C#N)cc2)n2cncn2)cc1", "Potency": "inactive"}]}]}
